Inconclusive results are not listed. The call rests on the fitted dose curve; in most records, active means well fitted curve in either direction with a large enough effect (not every such curve was filed as active); inconclusive means small, poorly fitted or top-dose-only effect, or another doubt; inactive means flat fitted curve, though single readings scatter.
Assay: Stat Signaling Pathway (AID 446);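 further: ME-180 cervical cancer cells given 40 pM IL-6 alongside compound; SIE-controlled beta-lactamase reporter measured as 460/530 nm FRET emission ratio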
Details: ME-180 SIE beta-lactamase reporter, IL-6 stimulated, 5 h; at 7.69 µM (top of the series) unless noted
How it was run: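 ME-180 cells carrying a SIE-driven beta-lactamase reporter are stimulated with 40 pM IL-6 for 5 h at 37C in the presence of compound. The 460/530 nm FRET substrate ratio is read after 2.5 h at RT. Data are normalised to 300 pM IL-6 and to 125 nM JAK inhibitor controls.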
On the % scale 0 is the no-effect control and ±100 the full control effect.

activity, negative = inhibition, inactive:
COC(=O)N1CCC2(CCCN(Cc3ccccc3OC)C2)CC1 -10.7%, Cc1noc(C)c1C(=O)N1CCC[C@@]2(CCN(Cc3ccccc3)C2)C1 3.42%, O=S(=O)(c1ccccc1)N1CCC2(CCCN(c3ncccn3)C2)CC1 -0.568%, COc1ccc(NC(=O)N2CCCC3(CCNCC3)C2)cc1 5.73%, COc1ccc(NC(=O)N2CC3(CCN(C(C)=O)CC3)C2)cc1 -0.267%, CC(=O)N1CCC2(CC1)CN(c1ccccc1)C2 10.3%, COc1ccccc1CN1CC[C@@]2(CCCN(C(=O)c3cccn3C)C2)C1 -10.5%, Cn1cccc1C(=O)N1CCC[C@@]2(CCN(Cc3cc(C(F)(F)F)cc(C(F)(F)F)c3)C2)C1 8.87%, COc1ccccc1CN1CC[C@@]2(CCCN(C(C)=O)C2)C1 1.39%, COc1ccccc1CN1CC[C@@]2(CCCN(S(C)(=O)=O)C2)C1 5.92%, O=C(c1csnn1)N1CCC2(CC1)CN(c1ccccc1)C2 4.17%, COc1ccc(NC(=O)N2CC[C@@]3(CCCN(C(=O)c4cnccn4)C3)C2)cc1 6.32%, CC(C)CN1CC[C@@]2(CCCN(C(=O)c3csnn3)C2)C1 5.64%, CC(=O)N1CCC2(CC1)CCN(C(=O)Nc1cccc(F)c1)CC2 -7.06%, O=C(c1cnccn1)N1CCC2(CCCN(c3ccccc3)C2)CC1 -11.6%, O=C(c1ccncc1)N1CCC2(CC1)CCN(C(c1ccccc1)c1ccccc1)CC2 5%, COCC(=O)N1CCC[C@@]2(CCN(C(=O)Nc3cccc(F)c3)C2)C1 -1.05%, CC(C)NC(=O)N1CCCC2(CCN(C(=O)c3cccc(F)c3)CC2)C1 -2.81%, COc1ccccc1CN1CCC2(CC1)CCN(C(C)=O)CC2 0.91%, N#Cc1ccc(CN2CCCC3(CCN(C(=O)c4cccc(F)c4)CC3)C2)cc1 -5.26%, O=C(c1ccco1)N1CCC2(CC1)CN(C(c1ccccc1)c1ccccc1)C2 -4.65%, CS(=O)(=O)N1CCC2(CC1)CN(Cc1cc(C(F)(F)F)cc(C(F)(F)F)c1)C2 -3.12%, CC(C)NC(=O)N1CCCC2(CCN(C(=O)c3cc(C(F)(F)F)cc(C(F)(F)F)c3)CC2)C1 -13.3%, N#Cc1cccc(NC(=O)N2CCC3(CC2)CCN(C(=O)c2csnn2)CC3)c1 -0.506%, O=C(Oc1ccccc1)N1CCC[C@@]2(CCN(c3ncccn3)C2)C1 9%, COCC(=O)N1CCC[C@@]2(CCN(Cc3ccccc3OC)C2)C1 -1.88%, CC(C)NC(=O)N1CC[C@@]2(CCCN(C(=O)c3cc(C(F)(F)F)cc(C(F)(F)F)c3)C2)C1 -10.1%, O=C(Nc1cccc(F)c1)N1CC[C@@]2(CCCNC2)C1 -0.756%, COCC(=O)N1CCC2(CCCN(C(=O)Nc3ccc(OC)cc3)C2)CC1 -3.45%, O=C(c1ccco1)N1CCC[C@@]2(CCN(Cc3ccccc3)C2)C1 -7.43%, CC(=O)N1CCC2(CCCN(C(c3ccccc3)c3ccccc3)C2)CC1 17.6%, COc1cccc(-c2ccc3ncnc(NC4CCNCC4)c3c2)c1 -1.25%, COc1ccccc1CN1CCCC2(CCN(S(C)(=O)=O)CC2)C1 6.82%, O=C(c1csnn1)N1CCC[C@@]2(CCN(Cc3nccs3)C2)C1 -2.25%, O=C(c1csnn1)N1CCC2(CC1)CCN(c1ccccc1)CC2 1.19%, CC(C)CN1CC[C@@]2(CCCN(C(=O)c3cnccn3)C2)C1 4.96%, CN(C)c1ncc2ncc(=O)n(Cc3ccc(F)cc3)c2n1 -10.9%, O=C(c1ccco1)N1CCC[C@@]2(CCN(c3ccccc3)C2)C1 -4.84%, CC(C)CN1CC[C@@]2(CCCN(S(=O)(=O)c3ccccc3)C2)C1 -0.418%

Source: PubChem BioAssay (NCATS)
